Assay outcomes (PubChem BioAssay)
Shown are actives, neighbours in structure and some others; about 4.6% of the full set was active somewhere.
PNC inhibitor = inhibitors of perinucleolar compartment assembly; 140,000 compounds, 3.1% hits; activity change (PNC), negative = inhibition, % at 10 µM; PC3M PTB-GFP, PNC prevalence imaging, 16 h; hits give low values;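 active means readout at or below -70, meaning at least 70% loss of cells showing the perinucleolar compartment, a nuclear body marking cancer cells; inconclusive means readout between -30 and a set limit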;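 further: plate controls were DMSO wells for no effect and camptothecin positive control wells for full effect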
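PC3M cells stably expressing PTB-GFP, 750–1000 cells/well, treated 16 h at 37 °C with compound (23 nl of library stock), in duplicate. After paraformaldehyde fixation and Hoechst stain, imaged at 20x; PNC prevalence scored by image analysis.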
Tau FP inhib = tau fibrillization inhibition (FP); 280,000 compounds, 0.39% hits; Potency, µM (titrated, usually from 57.7 µM), inactives show at the top dose activity, negative = inhibition, hits mostly inhibitors; AID 1468; K18 P301L tau heparin fibrillization, Alexa594 FP, 6 h; P10636; further: potency means the concentration at half of the fitted maximal effect; nearly all actives have a fitted effect of over 55% in size
Target sequence (P10636 561-689 P618L limits assumed): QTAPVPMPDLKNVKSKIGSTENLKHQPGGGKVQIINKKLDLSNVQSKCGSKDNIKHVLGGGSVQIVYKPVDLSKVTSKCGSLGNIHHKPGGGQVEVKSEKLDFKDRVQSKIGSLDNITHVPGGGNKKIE
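Human tau K18 […] P301L fragment, 15 uM unlabeled plus 0.24 uM Alexa 594-labeled tau (final), with compound and 20 uM heparin in 100 mM sodium acetate pH 7; 6 hr at 37 C, then Alexa 594 FP read.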
TRb SRC2 PPI = disrupts binding of human TR beta to SRC2; P10828; TRbeta-SRC2 peptide binding, fluorescence polarization; receptor liganded with 1 µM T3; Potency, µM (titrated, usually from 106 µM), for inactives: at the highest dose activity change, negative = inhibition, actives largely listed as inhibitors; 280,000 compounds, 0.065% hits; AID 1469;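 further: potency means the concentration at half of the fitted maximal effect; plate controls were bound peptide for no effect and peptide without receptor for full effect; nearly all actives have a fitted effect of over 50% in size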
Target sequence (P10828 whole entry, looked up): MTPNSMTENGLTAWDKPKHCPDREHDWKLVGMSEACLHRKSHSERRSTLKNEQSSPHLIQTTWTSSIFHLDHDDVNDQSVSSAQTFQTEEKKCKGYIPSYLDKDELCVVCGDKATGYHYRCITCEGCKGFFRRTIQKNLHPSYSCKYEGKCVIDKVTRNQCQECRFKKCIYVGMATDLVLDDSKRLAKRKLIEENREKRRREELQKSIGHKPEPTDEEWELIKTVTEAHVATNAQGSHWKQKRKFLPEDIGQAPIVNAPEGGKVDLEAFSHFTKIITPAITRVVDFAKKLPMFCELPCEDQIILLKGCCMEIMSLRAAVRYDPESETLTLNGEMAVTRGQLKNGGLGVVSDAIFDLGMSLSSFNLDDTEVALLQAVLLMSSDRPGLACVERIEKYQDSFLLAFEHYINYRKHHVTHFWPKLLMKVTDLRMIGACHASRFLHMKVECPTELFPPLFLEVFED
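Compounds were added to 0.6 uM TRb ligand-binding domain and 20 nM Texas Red-labeled SRC2 peptide in Tris buffer containing 1 uM T3, incubated 5 hr at ambient temperature, then read by fluorescence polarization.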
Tau fibril ThT = tau fibrillization inhibition (ThT binding); P10636; recombinant tau K18 P301L, heparin-induced fibrillization, ThT fluorescence; Potency, µM (titrated, usually from 57.4 µM), without a hit: at the highest dose activity, negative = inhibition, most hits filed as inhibitors; 270,000 compounds, 2.1% hits; AID 1460; further: potency means the concentration at half of the fitted maximal effect; nearly all actives have a fitted effect of over 55% in size
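Recombinant human tau K18 fragment […] carrying P301L, 15 uM unlabeled plus 0.24 uM Alexa 594-labeled, was fibrillized with 20 uM heparin in 100 mM sodium acetate pH 7 for 6 hr at 37 C; 30 uM ThT fluorescence read after 1 hr.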
TexasRed fluor = counter-screen for TRb-SRC2 inhibitors: fluorescence interference; Potency, µM (top dose mostly 106 µM), inactives show at the highest dose fluorescence change, negative = quenching; TRb/SRC2 Texas Red total fluorescence interference; 280,000 compounds, 0.29% hits; active means well fitted curve in either direction with a large enough effect; inconclusive means small, poorly fitted or top-dose-only effect; further: potency means the concentration at half of the fitted maximal effect
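Human TRβ ligand-binding domain (0.6 uM) and Texas Red SRC2 peptide (20 nM) in Tris buffer with 1 uM T3 and 5% DMSO were incubated with pinned compound for 5 hr at ambient temperature. Total fluorescence was computed as S + 2P (555/632 nm).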
Tau fluor cs = counter-screen for tau fibril formation inhibitors | tau K18 P301L (four-repeat tau fragment) Alexa594 fluorescence, heparin fibrillization | 280,000 compounds, 0.93% hits | AID 1463 | Potency, µM (doses to about 57.7 µM), for the others: top-dose activity change, negative = decrease; further: potency means the concentration at half of the fitted maximal effect; nearly all actives have a fitted effect of over 55% in size
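Human K18 P301L tau (15 uM unlabeled plus 0.24 uM Alexa 594-labeled, final) in 100 mM sodium acetate pH 7 was mixed with compound and 20 uM heparin and incubated 6 hr at 37 C.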
The depositor's hits bear a star; ? = inconclusive; . = no result shown; [ ] = another dose, or the depositor's remark. Unless noted, the call rests on the fitted dose curve; in most records, active means well fitted curve in the direction sought with a large enough effect; inconclusive means small, poorly fitted or top-dose-only effect, or another doubt; inactive means no such curve, though single readings can be large; an effect the other way counts as inactive or inconclusive. Unless noted, on the % scale 0 is the no-effect control and ±100 the full control effect.

SMILES | PNC inhibitor | Tau FP inhib | TRb SRC2 PPI | Tau fibril ThT | TexasRed fluor | Tau fluor cs
NC(=O)C1(N2CCCCC2)CCN(C(=O)c2ccccc2)CC1 | -22 | 3% | 1% | -3% | -2% | -6%
COc1ccc(/C=C/c2ccncc2)cc1OC | -97* | 4% | -6% | ? | -3% | 1%
CC(C)COc1ccc(C(=O)Nc2ccccc2[N+](=O)[O-])cc1 | 20 | -1% | 3% | -16% | 10% | -24%
O=C(N/N=C(\c1ccccc1)c1cccnc1)C(O)(c1ccccc1)c1ccccc1 | -92* | -1% | -3% | ? | 2% | -16%
Cc1ccc(NC(=O)CNC(=O)c2cccs2)cc1S(=O)(=O)Nc1ccc(Cl)cc1 | -113* | 3% | 0%[53 µM] | 17% | 1%[53 µM] | 11%
Cc1cccc(-c2nc3scc(CCNS(=O)(=O)c4ccc(Oc5ccccc5)cc4)n3n2)c1 | . | ? | -11% | 2% | -1% | -17%
N#CC(C#N)=C1C=CC=CN1/C(=C\c1ccco1)C(=O)c1ccc(-c2ccccc2)cc1 | -11 | ? | 4% | 16µM* | 4% | -29%
COc1cccc(NS(=O)(=O)c2ccc3[nH]c4c(c3c2)CCCCCC4)c1 | . | -1% | 4% | -4% | 4% | 7.1µM*[quencher]
CCOc1ccccc1N(CC(=O)Nc1ccc2c(c1)OCCO2)S(C)(=O)=O | -125* | -3% | 2% | 6% | -4% | 2%
CCOc1ccc(Cl)cc1/C=N/NC(=O)CNC(=O)c1ccccc1 | -16 | -4% | -2% | -6% | -2% | -9%
COc1cccc(C2=Nn3c(nnc3-c3cccc(OC)c3)SC2)c1 | . | . | -7% | . | -5% | .
CCCc1nc2c(=O)n(C)c(=O)nc-2n(C)n1 | . | ? | ? | 14µM* | -5% | -7%
Cc1cc(C2=NNC(=Nc3ccccc3)SC2)c(C)n1C | . | -4% | 5% | ? | -1% | -22%
CCOC(=O)C1CCCN(C(=O)c2cnn3c(C(F)F)cc(-c4ccc(C)cc4)nc23)C1 (stereo not given) | -107* | 10% | -2% | -17% | -6% | 0%
Cc1cc(N2CCCCC2)n2nc(C)c(-c3ccccc3)c2n1 | -82* | 13% | -22% | -9% | 0% | -15%
COc1ccc2oc(=O)c(-c3nnc(-c4ccc(C)cc4)o3)cc2c1 | . | -8% | -17%[53 µM] | -8% | 20µM*[quencher] | 1%
O=C(Nc1ccc(Br)cc1)c1cccc(S(=O)(=O)Nc2ccc(Br)cc2)c1 | . | . | 0% | . | 15% | .
O=C(/C=C/NNC(=O)c1cccc(Br)c1)c1cccc(Br)c1 | 6 | 1% | -15% | 14µM* | -1% | ?
O=C(c1ccc([N+](=O)[O-])cc1)n1nc(-c2ccccc2)nc1NCc1ccccc1 | -21 | -3% | 10% | -1% | 0% | 0%
COc1cc(NC(=O)c2ccccc2)c(OC)cc1Cl | 45 | -8% | 0% | -10% | 0% | -10%
O=C(CSc1nc2ccccc2c2nc3ccccc3n12)NCc1ccco1 | -83* | -11% | -4% | ? | 0% | -16%
CCN(CC)c1ccc(NC(=O)c2ccccc2F)cc1S(=O)(=O)Nc1ccccc1OC | -15 | -7% | -2% | -16% | 1% | -28%
O=C(O)c1ccccc1-c1nc2ccccc2c(=O)[nH]1 | -30 | -4% | 3% | 1% | -2% | 2%
CCOC(=O)/C(C#N)=C/C=C1\C=Cc2ccccc2N1CC | . | -10% | -2% | 1.6µM* | 0% | -30%
CCc1nnc(NC(=O)C2CCN(S(=O)(=O)Cc3ccccc3)CC2)s1 | -100* | 4% | -4% | -3% | -8% | 0%
SMILES | PNC inhibitor | Tau FP inhib | TRb SRC2 PPI | Tau fibril ThT | TexasRed fluor | Tau fluor cs
COC(=O)C1=C(C)N=C2SC(C#N)=C(N)N2C1c1ccc(OCc2ccccc2)cc1 (stereo not given) | -27 | ? | 1% | ? | -4% | 7.9µM*[quencher]
COc1cccc(Nc2nc(C)cc(C)c2C#N)c1 | -100* | -5% | -1% | 1% | -4% | -8%
Cc1ccc([C@@H]2C3COCC=C3C(C#N)=C(N)C2(C#N)C#N)o1 (stereo not given in full) | 16 | ? | -29% | 25µM* | 19% | -16%
O=C1CN(CC(=O)N2CCCCC2)c2ccccc2O1 | 22 | ? | 2% | 28µM* | 0% | ?
COC(=O)CSc1nnc(C)n1-c1cccc(OC)c1 | -96* | -8% | -3% | -11% | -2% | -12%
O=C(Nc1cc2c(cc1Cl)OCCCO2)c1ccccc1 | ? | 10% | -11% | -12% | -2% | -9%
N#Cc1ccc(N2C(=O)[C@@H]3C(C(=O)C(c4ccccc4)c4ccccc4)=NN[C@@H]3C2=O)cc1 | 25 | 7% | -1% | -8% | -1% | -10%
CCOc1ccc(OCC)c(NC(=O)CNS(=O)(=O)c2cccs2)c1 | -14 | 6% | -9% | -10% | 0% | -15%
O=C(NCc1nc(-c2ccc(C(F)(F)F)cc2)no1)Nc1ccc(OC(F)(F)F)cc1 | . | 7.9µM* | -2% | . | -2% | -15%
COC(=O)c1c(-c2cccs2)csc1NC(=O)c1ccc(Cl)cc1 | . | ? | -1% | 13µM* | 7% | -28%
O=C(c1ccccc1F)N1CCN(c2ccc([N+](=O)[O-])c(NCc3cccnc3)c2)CC1 | . | 5% | -1% | 16µM* | -1% | -15%
CCOC(=O)N1CCN(Cc2nc(N)nc(Nc3ccc(C)cc3C)n2)CC1 | . | -5% | 0% | -10% | -3% | 0%
CC(=O)Nc1nnc(SCC(=O)NCC2CCCO2)s1 (stereo not given) | -100* | 4% | -18% | 0% | 2% | -3%
Cc1ccc(-c2[nH]c(-c3ccc(Cl)cc3)nc2SCC(=O)NCC2CCCO2)cc1 (stereo not given) | 21 | 2% | 6% | -4% | -1% | ?
COc1cc(/C=N/Nc2cccc3cccnc23)cc(OC)c1O | . | 7% | -4% | ? | -10% | ?
O=C(NCc1ccco1)C1CCN(C(=O)N2CCOc3ccccc32)CC1 | . | 11% | -6% | ? | 3% | 5µM*[quencher]
CCOc1ccccc1CN1CCN(S(=O)(=O)CC)CC1 | ? | -9% | 3% | -8% | 0% | -12%
O=C(/C=C/c1cccnc1)/C=C/c1cccnc1 | . | ? | 1% | 4.5µM* | 0% | -26%
CNC(=S)N1CCN(c2ccc([N+](=O)[O-])cc2)CC1 | -8 | -1% | 0% | 5.6µM* | 2% | -6%
Cc1ccc(C(C[N+](=O)[O-])c2c(-c3ccccc3O)[nH][nH]c2=O)cc1 (stereo not given) | 47 | ? | -4% | 18µM* | -2% | -22%
CCOC(=O)c1c(-c2ccccc2)csc1NC(=O)/C(C#N)=C/c1ccc(O)c(OC)c1 | 10 | 17% | -2% | ? | -3% | 13µM*[quencher]
